Compounds with a hit are over-represented: about 18% of the library has one in this group of screens.
TDP1 block: inhibitors of human tyrosyl-DNA phosphodiesterase TDP1; Q9NUW8; recombinant TDP1, AlphaScreen DNA substrate cleavage; Potency, µM (titrated, usually from 130 µM), without a hit: at the top dose activity change, negative = inhibition, most hits filed as inhibitors; 350,000 tested, 0.28% active; AID 485290; also: potency is read from the fitted curve at half-maximal effect; nearly all actives have a fitted effect of over 40% in size
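AlphaScreen read-out: signal falls as enzyme removes the 3' tyrosine-FITC from a 5'-biotinylated DNA oligo (15 nM, 5 min, RT). Enzyme was E. coli-made recombinant Tdp1 at 1 nM, exposed to compound for 15 min beforehand; beads 10 ug/ml, 10 min.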
Six1-Eya2 inh: inhibitors of human Six1/Eya2 interaction. Q15475+O00167. activity change, % (no concentration beside the values). AlphaScreen GST-Six1/His-Eya2 binding, biochemical; hits give low values. AID 651725. 360,000 tested, 0.56% active; in the data active = activity change below about -65%; inconclusive = mostly about -30% to -63%
Target sequence (O00167 whole entry, looked up): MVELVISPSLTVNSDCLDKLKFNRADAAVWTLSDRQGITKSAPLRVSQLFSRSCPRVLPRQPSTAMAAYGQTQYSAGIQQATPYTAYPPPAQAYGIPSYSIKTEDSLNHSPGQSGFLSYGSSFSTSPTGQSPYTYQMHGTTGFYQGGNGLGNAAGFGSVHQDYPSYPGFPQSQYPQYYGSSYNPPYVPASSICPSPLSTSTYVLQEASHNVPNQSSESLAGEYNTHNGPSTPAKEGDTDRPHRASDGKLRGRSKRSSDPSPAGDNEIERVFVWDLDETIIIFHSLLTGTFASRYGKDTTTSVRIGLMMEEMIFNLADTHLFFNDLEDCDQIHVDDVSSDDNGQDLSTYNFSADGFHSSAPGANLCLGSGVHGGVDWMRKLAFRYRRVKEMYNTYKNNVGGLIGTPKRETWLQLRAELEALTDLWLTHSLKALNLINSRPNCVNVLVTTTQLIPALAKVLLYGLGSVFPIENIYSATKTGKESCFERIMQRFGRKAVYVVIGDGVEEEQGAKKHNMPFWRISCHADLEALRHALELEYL
Target sequence (Q15475 whole entry, looked up): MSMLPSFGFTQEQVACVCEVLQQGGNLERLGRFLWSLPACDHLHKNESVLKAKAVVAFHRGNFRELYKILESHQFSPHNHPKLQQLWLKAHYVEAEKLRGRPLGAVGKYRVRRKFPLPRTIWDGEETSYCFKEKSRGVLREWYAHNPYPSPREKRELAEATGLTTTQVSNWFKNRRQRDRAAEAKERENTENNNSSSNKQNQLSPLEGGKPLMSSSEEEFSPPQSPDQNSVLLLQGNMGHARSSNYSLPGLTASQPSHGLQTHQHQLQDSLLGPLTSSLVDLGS
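Homogeneous AlphaScreen proximity assay pairing GST-Six1 with His-tagged Eya2 (added as 5X mix: 250 nM and 500 nM) in 50 mM Tris pH 8.0, 300 mM NaCl, 1 mM TCEP. Glutathione donor and nickel acceptor beads; 1 h, 37 °C, dark.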
DT40 TDP1 CPT: growth inhibition of DT40 Tdp1-/-;hTDP1 cells with camptothecin (screen for TDP1 inhibitors) | chicken DT40 Tdp1-/-;hTDP1 cells + 20 nM CPT, ATP luminescence, 48 h | Potency, µM (highest dose often 46.2 µM), for inactives: top-dose activity change, negative = growth inhibition, hits mostly inhibitors | 420,000 tested, 12% active; also: potency is read from the fitted curve at half-maximal effect; nearly all actives have a fitted effect of over 55% in size
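Chicken DT40 Tdp1-/- cells complemented with human TDP1, 400 cells/well, exposed to compounds plus 20 nM camptothecin for at least 48 h at 37 C; viability read as ATP content by CellTiter-Glo luminescence.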
TDP1 cell noCPT: qHTS for Inhibitors of human tyrosyl-DNA phosphodiesterase 1 (TDP1): qHTS in cells in absence of CPT | DT40 Tdp1-/- hTDP1 cells, no CPT, ATP luminescence, 48 h | Potency, µM (doses to about 46.2 µM), for the others: at the top dose activity change, negative = growth inhibition, hits mostly inhibitors | 420,000 tested, 15% active; also: potency is read from the fitted curve at half-maximal effect; nearly all actives have a fitted effect of over 55% in size
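A cellular qHTS used chicken DT40 cells lacking endogenous Tdp1 but carrying stably transfected human TDP1. Compounds were applied without camptothecin, and cell growth kinetics were judged by ATP-dependent luminescence after ≥48 hr.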
CtBP-E1A blk: inhibitors of CtBP/E1A interaction; AlphaScreen GST-E1A/His-CtBP binding, 1536-well; hits give low values; activity change, % (test concentration not listed); 340,000 tested, 0.49% active; AID 651724; in the data active = activity change below about -65%; inconclusive = mostly about -30% to -63%
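GST-E1A and His-tagged CtBP (125 nM each as 5X stock) were preincubated with pin-transferred compound for 2 h at 37 °C in the dark, then glutathione donor and nickel acceptor beads were added for 1 h before AlphaScreen reading.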
IL-1B inflam inh: inhibitors of inflammasome signaling (IL-1 beta secretion); THP-1 LPS/ATP IL-1B secretion, AlphaLISA, 16 h; hits give low values; 360,000 tested, 4.7% active; activity change, % at 57.5 µM; in the data active = activity change below about -50%; inconclusive = mostly about -30% to -49%
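THP-1 cells pretreated 1 hr with compounds (up to 57.5 uM final), then stimulated with LPS (250 ng/mL final) plus ATP (1.25 mM final); secreted IL-1B measured by AlphaLISA after 16 hr, decreased signal indicating inhibition.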
* marks the source's active call; other numbers are inactive results; [ ] = another dose, or the depositor's remark. Unless noted, calls follow the shape of the dose curve; as a rule, active = well fitted curve in the direction sought with a large enough effect; inconclusive = small, poorly fitted or top-dose-only effect, or another doubt; inactive = no such curve, though single readings can be large; an effect the other way counts as inactive or inconclusive. % is scaled to controls: 0 for no effect and ±100 for the full control effect.

For Cc1ccc2c(=O)c(C(=O)c3ccc(F)cc3)cn(CC(=O)NCCc3ccccc3)c2n1 the results were TDP1 block 2%, DT40 TDP1 CPT -25% and TDP1 cell noCPT -21%.
Screening Cc1noc(C)c1S(=O)(=O)Nc1ccc(C(=O)NC2CCCCCC2)cc1 returned TDP1 block 4%, Six1-Eya2 inh 6, DT40 TDP1 CPT 5%, TDP1 cell noCPT -26%, CtBP-E1A blk 5 and IL-1B inflam inh 20.
`O=C(N/N=C\c1cc(Br)ccc1O)c1ccc(S(=O)(=O)N2CCCCC2)cc1` gave TDP1 block 5%, Six1-Eya2 inh -20, DT40 TDP1 CPT 4.1µM*, TDP1 cell noCPT 2.9µM*, CtBP-E1A blk -19 and IL-1B inflam inh 91.
`CCOc1cccc2sc(N(CCCN(C)C)C(=O)c3ccc(S(=O)(=O)N(CC)Cc4ccccc4)cc3)nc12` gave TDP1 block 13%, Six1-Eya2 inh -30, DT40 TDP1 CPT inconclusive, TDP1 cell noCPT inconclusive, CtBP-E1A blk inconclusive and IL-1B inflam inh -90*.
O=C(CCS(=O)(=O)c1ccccc1)Nc1nccs1 was read as TDP1 block 4%, Six1-Eya2 inh 6, DT40 TDP1 CPT inconclusive, TDP1 cell noCPT inconclusive, CtBP-E1A blk 0 and IL-1B inflam inh -3.
O=C(COC(=O)/C=C/c1cccc(Cl)c1)Nc1cccc(S(=O)(=O)NC2=NCCC2)c1 was read as TDP1 block 0%, Six1-Eya2 inh -15, DT40 TDP1 CPT -20%, TDP1 cell noCPT 8%, CtBP-E1A blk -80* and IL-1B inflam inh inconclusive.
Screening COc1ccccc1Cc1c(-c2ccc(F)cc2)nc2ccc(Cl)cn12 returned Six1-Eya2 inh 1, DT40 TDP1 CPT inconclusive, TDP1 cell noCPT inconclusive, CtBP-E1A blk 6 and IL-1B inflam inh 26.
Screening CCNC(=O)OCCC12CC3CC(CC(C3)C1)C2 returned TDP1 block 0%, Six1-Eya2 inh 1, DT40 TDP1 CPT inconclusive, TDP1 cell noCPT inconclusive, CtBP-E1A blk 6 and IL-1B inflam inh 15.
Screening CCCN(CCC)CCCNc1ccc(C(=O)Nc2cccc(OC)c2)cc1[N+](=O)[O-] returned TDP1 block 4%, Six1-Eya2 inh -23, DT40 TDP1 CPT inconclusive, TDP1 cell noCPT inconclusive, CtBP-E1A blk -11 and IL-1B inflam inh -81*.
For COc1ccc2nc(NC3=NC(c4ccccc4)CC(=O)N3)nc(C)c2c1 (stereo not given) the results were TDP1 block 6%, Six1-Eya2 inh -16, DT40 TDP1 CPT inconclusive, TDP1 cell noCPT 13µM*, CtBP-E1A blk -2 and IL-1B inflam inh 15.
`CCN1C(C(=O)c2ccccc2)=C(OC(=O)c2ccc(OC)cc2)c2ccccc2S1(=O)=O` gave TDP1 block 10%, DT40 TDP1 CPT 4.6µM* and TDP1 cell noCPT 6.5µM*.
`CN1C(=O)C(O)(CC(=O)c2ccccc2O)c2cc(Br)ccc21` (stereo not given) gave TDP1 block 4%, Six1-Eya2 inh -5, DT40 TDP1 CPT 5.2µM*, TDP1 cell noCPT 5.8µM*, CtBP-E1A blk 5 and IL-1B inflam inh 50.
Screening Cc1c(C#N)c(O)[nH]c(=O)c1N=Nc1ccc(S(N)(=O)=O)cc1 returned Six1-Eya2 inh 11, DT40 TDP1 CPT -3%, TDP1 cell noCPT 0%, CtBP-E1A blk inconclusive and IL-1B inflam inh 28.
`O=C(c1ccc2c(c1)OCO2)N1CCC2(CC1)Oc1ccc(F)cc1C(=O)C21CC(c2cccnc2)=NO1` (stereo not given) gave TDP1 block 1%, Six1-Eya2 inh 13, DT40 TDP1 CPT -5%, TDP1 cell noCPT 0%, CtBP-E1A blk 0 and IL-1B inflam inh 0.
O=C(Nc1nnc(-c2ccncc2)o1)c1ccc(Br)s1 was read as TDP1 block 10%, Six1-Eya2 inh inconclusive, DT40 TDP1 CPT 15µM*, TDP1 cell noCPT 13µM*, CtBP-E1A blk -4 and IL-1B inflam inh 50.
Clc1cccc(-c2nnc(CN3CCN(c4ccccn4)CC3)o2)c1 was read as TDP1 block 4%[12.3 µM], DT40 TDP1 CPT 3% and TDP1 cell noCPT -26%.
O=C(O)c1cc(-c2ccc(Br)s2)nc2ccccc12 was read as Six1-Eya2 inh 7, DT40 TDP1 CPT -13%, TDP1 cell noCPT 12%, CtBP-E1A blk 2 and IL-1B inflam inh 0.
`O=C(Nc1ccccc1)N1CCc2scc[n+]2-c2ccccc21` gave TDP1 block -3%, Six1-Eya2 inh 8, DT40 TDP1 CPT 5.8µM*, TDP1 cell noCPT 12µM*, CtBP-E1A blk 2 and IL-1B inflam inh inconclusive.
CCCOc1ccc(CNC(=O)c2ccc(-n3c(C)cc4c3CCC(C)C4)cc2)cc1 (stereo not given) was read as TDP1 block 10%, DT40 TDP1 CPT inconclusive and TDP1 cell noCPT inconclusive.
Cc1ccc(/C=C/C(=O)Nc2ccc(Oc3ccccc3)cc2)o1 was read as TDP1 block 0%, Six1-Eya2 inh -6, DT40 TDP1 CPT inconclusive, TDP1 cell noCPT inconclusive, CtBP-E1A blk -4 and IL-1B inflam inh -83*.
For Cc1ccc(S(=O)(=O)N2CCC(C(=O)Nc3ccncc3)CC2)cc1 the results were TDP1 block 0%, Six1-Eya2 inh 5, DT40 TDP1 CPT inconclusive, TDP1 cell noCPT inconclusive, CtBP-E1A blk 10 and IL-1B inflam inh 14.
Screening COc1ccc(S(=O)(=O)N2CCCCCC2)cc1NC(=O)Cc1cc(OC)c(OC)c(OC)c1 returned TDP1 block 3%, Six1-Eya2 inh -1, DT40 TDP1 CPT -4%, TDP1 cell noCPT inconclusive, CtBP-E1A blk -22 and IL-1B inflam inh 0.
COC(=O)[C@@]12CCCCN1[C@H](c1ccc(SC3CCCCC3)c(OC)c1)[C@@H]1C(=O)N(C)C(=O)[C@@H]12 was read as TDP1 block 1%, Six1-Eya2 inh -16, DT40 TDP1 CPT inconclusive, TDP1 cell noCPT inconclusive, CtBP-E1A blk -9 and IL-1B inflam inh -25.
For COc1ccc(OC)c(CCNC(=O)c2cc3c(=O)n(C)c4ccccc4c3n2C)c1 the results were TDP1 block 5%, DT40 TDP1 CPT inconclusive and TDP1 cell noCPT 23µM*.
For Cc1cc(-c2ccccc2)c(C#N)c(N)n1 the results were TDP1 block 1%, Six1-Eya2 inh -1, DT40 TDP1 CPT -19%, TDP1 cell noCPT -19%, CtBP-E1A blk 1 and IL-1B inflam inh 14.
